Among the data in PubChem BioAssay (NCI) are growth values, retold here.

The structures appear in SMILES notation. The panel holds about 83,000 compounds, 20% with a hit somewhere; the sample as a whole holds those more often.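 Activity criterion: percent growth below 10, measured after cells in 96-well plates were exposed to a single compound concentration for 48 hours.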 A number with no mark means an inactive call. The source made the active and inactive calls.

This assay deals with HL-60(TB) leukemia. Briefly: NCI-60 one-dose screen, 48 h (100 = growth as untreated, 0 = no growth, -100 = all killed). The conditions noted are these: 10 µM unless noted.
Regarding `Clc1ccccc1N=Cc1ccc2c(c1)OCO2`, the growth was 94.6%. With `CCN1C(=O)N(CC)C2C1NN=c1s/c(=C\c3ccccn3)c(=O)n12` (configuration not stated), the growth is -22.5% (active). In the case of `CN(C)Cc1cccs1` it was 104%. The result for `C=C1C(=O)O[C@H]2[C@H]1CC/C(C=Nc1ccc(C(F)(F)F)cc1N)=C\CC[C@@]1(C)O[C@@H]21` reads -7.77% (active); that for `COc1ccc(Nc2nn3c(SCC(=O)c4ccc(C)cc4)nnc3s2)cc1`, 86%. Turning to `Nc1ccccc1-c1n[nH]c(=O)[nH]c1=O`, the growth is 105%. For `CN1CCN(CCC(=O)Nc2cccc(-n3cc(-c4ccncc4)c(-c4ccc(Cl)c(O)c4)n3)c2)CC1`, the growth is 5.71% (active).

On to `C=C1C(=O)O[C@H]2[C@H]1CC/C(COC(=O)N[C@H](Cc1c[nH]c3ccccc13)C(=O)OC)=C\CC[C@@]1(C)O[C@@H]21`, for which the growth is -58% (active).

Turning to `O=C(NC1CCN(Cc2ccccc2)CC1)c1cc(-c2ccncc2)nc2ccc(Cl)cc12`, the growth was 15.2%. Regarding `CONC1=Nc2cc(NC(N)=NCc3ccccc3)c(N(C)C3CCCCC3)cc2OC1`, the growth is 69.5%. Regarding `CCN1CCC[C@H]1c1cc(O)c2c(c1OC)C[C@H]1C[C@H]3[C@H](N)C(=O)C(C(N)=O)=C(O)[C@@]3(O)C(=O)C1=C2O`, the growth is -49.2% (active). The result for `O=C(Cc1csc2nc(-c3ccc(Cl)cc3)cn12)N/N=C/c1ccccc1O` reads -3.5% (active).
